PubChem BioAssay (EPA / NIEHS)
Inconclusive results are not listed. The source made the active and inactive calls. The calls were made as follows, unless noted: active = hit-call score of the fitted dose curve at least 0.9, where 1 is the maximum; inactive = score below 0.9.

Columns and labels:
[1] = target: Paired box protein Pax-6 (Homo sapiens) (UniProt P26367); assay: ATG_Pax6_CIS: Attagene CIS-FACTORIAL HepG2 Assay for human Paired Box 6 (PAX6) (AID 2282956); settings: HepG2 CIS-FACTORIAL PAX6 reporter transcription, RNA readout; actives raise or lower the signal
Procedure, shortened: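 DMSO-referenced bidirectional fits of reporter mRNA fluorescence; HepG2 with transient cis-promoter MRTUs, 24 h post-dose, RT-PCR plus capillary electrophoresis detection.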

[2] = ATG_PXRE_CIS: Attagene CIS-FACTORIAL HepG2 Assay for human Pregnane X Receptor Element (PXRE) (AID 2282957); settings: HepG2 Attagene CIS-FACTORIAL PXRE reporter, mRNA; actives raise or lower the signal
Procedure, shortened: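 Bidirectional activity, baselined to DMSO, derived from reporter mRNA fluorescence (RT-PCR plus capillary electrophoresis) in HepG2 cells bearing cis-promoter reporter units, 24 h exposure.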

[3] = ATG_PPRE_CIS: Attagene CIS-FACTORIAL HepG2 Assay for human Peroxisome Proliferator-activated Response Element (PPRE) (AID 2282958); settings: HepG2 PPRE cis-element reporter, Attagene transcription factor profiling; actives raise or lower the signal
Procedure, shortened: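 Read-out: fluorescent reporter mRNA fragments resolved by capillary electrophoresis after RT-PCR. HepG2 cells carried transiently transfected PPRE-driven cis reporter constructs and were dosed for 24 h; gain or loss of signal fitted relative to DMSO.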

[4] = ATG_RORE_CIS: Attagene CIS-FACTORIAL HepG2 Assay for human RAR-related Orphan Receptor Element (RORE) (AID 2282959); settings: HepG2 Attagene cis-factorial RORE reporter, mRNA; actives raise or lower the signal
Procedure, shortened: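 Readout: fluorescent reporter mRNA by RT-PCR plus capillary electrophoresis, 24 h after dosing transfected HepG2 cells. Endogenous transcription factor activity on a cis promoter element is measured. Gain or loss of signal fitted against DMSO.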

[5] = ATG_Sox_CIS: Attagene CIS-FACTORIAL HepG2 Assay for human SRY-box transcription factor (SOX) (AID 2282960); settings: HepG2 Attagene cis-factorial SOX reporter, mRNA; actives raise or lower the signal
Procedure, shortened: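 Read-out: fluorescent RT-PCR products of SOX1-linked reporter transcripts resolved by capillary electrophoresis, fitted bidirectionally against DMSO. Transiently transfected HepG2 cells, 24 h after chemical exposure, endogenous transcription factor activity.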

[6] = target: Transcription factor Sp1 (Homo sapiens) (UniProt P08047); assay: ATG_Sp1_CIS: Attagene CIS-FACTORIAL HepG2 Assay for human Specificity Protein 1 (Sp1) (AID 2282961); settings: HepG2 Sp1 cis-reporter transcription, actives raise or lower the signal
Procedure, shortened: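 Read-out: fluorescence of 6-FAM-labeled, HpaI-digested RT-PCR products separated by capillary electrophoresis. HepG2 cells carried transfected cis-element reporter units and were exposed to chemicals for 24 h; gain or loss of signal fitted relative to DMSO.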

[7] = ATG_SREBP_CIS: Attagene CIS-FACTORIAL HepG2 Assay for human Sterol Regulatory Element Binding (SREBP) (AID 2282962); settings: HepG2 Attagene cis-factorial SREBP reporter, mRNA; actives raise or lower the signal
Procedure, shortened: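 In this cis-format assay, HepG2 liver cells express reporters controlled by promoter elements responsive to native transcription factors. Exposure lasts 24 h; reporter mRNA fluorescence from capillary electrophoresis gives the signal, fitted bidirectionally against DMSO.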

[8] = target: Signal transducer and activator of transcription 3 (Homo sapiens) (UniProt P40763); assay: ATG_STAT3_CIS: Attagene CIS-FACTORIAL HepG2 Assay for human Signal Transducer and Activator of Transcription 3 (STAT3) (AID 2282963); settings: HepG2, Attagene cis-factorial STAT3 reporter transcription; actives raise or lower the signal
Procedure, shortened: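 HepG2, MRTU-transfected, 24 h dosing. RNA → RT → PCR → FAM label → HpaI → CE. Bidirectional fit vs DMSO.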

[9] = ATG_TA_CIS: Attagene CIS-FACTORIAL HepG2 Assay for human TA Basal Promoter (AID 2282964); settings: HepG2 Attagene CIS-factorial TA basal promoter reporter; actives raise or lower the signal
Procedure, shortened: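 HepG2 cells transiently transfected with multiplexed cis-promoter reporter units, dosed 24 h. Reporter mRNA measured by RT-PCR, 6-FAM labelling, HpaI digestion and capillary electrophoresis; bidirectional fit versus DMSO baseline, serving as background control.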

[10] = ATG_TCF_b_cat_CIS: Attagene CIS-FACTORIAL HepG2 Assay for human T-Cell-Factor with beta-catenin (TCF/b-cat) (AID 2282965); settings: HepG2 TCF/beta-catenin cis-reporter transcription, actives raise or lower the signal
Procedure, shortened: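 HepG2 cells transiently transfected with multiple cis-promoter-regulated reporter transcription units, so endogenous transcription factor activity is measured. Reporter mRNA read 24 hours after dosing by RT-PCR, fluorescent labelling and capillary electrophoresis; bidirectional fitting against DMSO.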

[11] = ATG_TAL_CIS: Attagene CIS-FACTORIAL HepG2 Assay for human TAL Basal Promoter (AID 2282966); settings: HepG2 Attagene cis-factorial TAL promoter reporter; actives raise or lower the signal;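 also: background control endpoint measuring basal TAL promoter reporter mRNA not a specific factor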
Procedure, shortened: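 Human hepatoma HepG2 cells, transfected with promoter-regulated reporter units, were treated 24 h. Reporter transcript levels, measured through RT-PCR and capillary electrophoresis, were fitted for gain or loss relative to DMSO.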

[12] = ATG_TGFb_CIS: Attagene CIS-FACTORIAL HepG2 Assay for human Transforming Growth Factor (TGF) (AID 2282967); settings: HepG2 Attagene CIS TGFb reporter, mRNA transcription; actives raise or lower the signal
Procedure, shortened: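 HepG2 cells transiently transfected with cis-promoter-driven multiplexed reporter units; 24 h compound exposure. Reporter mRNA measured by RT-PCR, 6-FAM labeling, HpaI digestion and capillary electrophoresis; bidirectional fit versus DMSO baseline.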

[13] = ATG_VDRE_CIS: Attagene CIS-FACTORIAL HepG2 Assay for human Vitamin D Receptor Element (VDRE) (AID 2282968); settings: HepG2 VDRE cis-reporter transcription, actives raise or lower the signal
Procedure, shortened: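 Steps: transfect HepG2 with multiple reporter transcription units; dose chemicals 24 h; isolate RNA; RT-PCR; label with 6-FAM primer extension; HpaI digest; capillary electrophoresis. Curves fitted both directions against DMSO.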

[14] = target: Estrogen receptor (Homo sapiens) (UniProt P03372); assay: ATG_ERa_TRANS: Attagene TRANS-FACTORIAL HepG2 Assay for human Estrogen Receptor alpha (ERa) (AID 2282970; active = hit-call score of the fitted dose curve at least 0.9, where 1 is the maximum); settings: HepG2 Attagene TRANS ERa GAL4 reporter, mRNA
Procedure, shortened: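 Signal derives from fluorescence of labelled reporter PCR fragments separated by capillary electrophoresis. HepG2 cells transiently carrying multiple GAL4-UAS reporter units were treated 24 hours, and induction above DMSO baseline was fitted as activity.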

[15] = target: X-box-binding protein 1 (Homo sapiens) (UniProt P17861); assay: ATG_Xbp1_CIS: Attagene CIS-FACTORIAL HepG2 Assay for human X-box Binding Protein 1 (XBP1) (AID 2282972); settings: HepG2 XBP1 cis-element reporter, Attagene multiplex; actives raise or lower the signal
Procedure, shortened: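 Changes in reporter transcript abundance, read by RT-PCR and capillary electrophoresis, reflect endogenous transcription factor activity. Transfected HepG2 cells received compound for 24 hours; DMSO defined baseline for bidirectional analysis.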

[16] = ATG_GAL4_TRANS: Attagene TRANS-FACTORIAL HepG2 Assay for GAL4 (Internal Marker) (AID 2282976; active = hit-call score of the fitted dose curve at least 0.9, where 1 is the maximum); settings: HepG2 Attagene TRANS GAL4 internal marker reporter
Procedure, shortened: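 Liver HepG2 line bearing multiplexed GAL4-UAS reporter constructs; 24 h chemical treatment. Transcripts were quantified as fluorescent fragments on capillary electrophoresis after RT-PCR and HpaI cut, with activity fitted upward from DMSO.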

[17] = target: Steroid hormone receptor ERR1 (Homo sapiens) (UniProt P11474); assay: ATG_ERRa_TRANS: Attagene TRANS-FACTORIAL HepG2 Assay for human Estrogen-Related Receptor alpha (ERRa) (AID 2282971; active = hit-call score of the fitted dose curve at least 0.9, where 1 is the maximum); settings: HepG2 Attagene TRANS reporter, ERRa transactivation
Procedure, shortened: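 Signal gain relative to DMSO for an ERRa-Gal4 chimeric receptor, read as reporter mRNA by RT-PCR/capillary electrophoresis. Human HepG2 liver cells, transient multiplex reporter transfection, 24 h chemical exposure.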

[18] = ATG_M_19_TRANS: Attagene TRANS-FACTORIAL HepG2 Assay for M19 Transcription Factor (Internal Marker) (AID 2282974; active = hit-call score of the fitted dose curve at least 0.9, where 1 is the maximum); settings: HepG2 Attagene TRANS-FACTORIAL M19 internal marker reporter
Procedure, shortened: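 24 h chemical exposure of transiently transfected HepG2 (MRTU library). RNA → oligo(dT) RT → PCR → 6-FAM labelling → HpaI cut → CE fluorescence. Positive-direction fit vs DMSO baseline; background internal-marker readout.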

[19] = target: Estrogen-related receptor gamma (Homo sapiens) (UniProt P62508); assay: ATG_ERRg_TRANS: Attagene TRANS-FACTORIAL HepG2 Assay for human Estrogen-Related Receptor gamma (ERRg) (AID 2282977; active = hit-call score of the fitted dose curve at least 0.9, where 1 is the maximum;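 also: hits increase reporter signal over DMSO so potencies reflect activators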); settings: HepG2 Attagene TRANS reporter, ERRg transactivation
Procedure, shortened: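 Exogenous NR-Gal4 chimera activity measured as reporter transcript induction after 24 h in transiently transfected HepG2 cells. RNA reverse-transcribed, PCR-amplified, 6-FAM-labelled and resolved by capillary electrophoresis; increase over DMSO baseline.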

[20] = target: Nuclear receptor subfamily 1 group I member 3 (Homo sapiens) (UniProt Q14994); assay: ATG_CAR_TRANS: Attagene TRANS-FACTORIAL HepG2 Assay for human Constitutive Androstane Receptor (CAR) (AID 2282969; active = hit-call score of the fitted dose curve at least 0.9, where 1 is the maximum;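 also: activators raise reporter mRNA above DMSO so AC50 marks induction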); settings: HepG2 Attagene TRANS-FACTORIAL CAR reporter
Procedure, shortened: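 Steps: transient transfection of HepG2 with multiple GAL4-UAS reporter units; 24 h compound incubation; RNA isolation, RT-PCR, 6-FAM primer extension, HpaI digest; capillary electrophoresis. Gain-of-signal relative to DMSO negative control.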

Measured: outcome

Chain of Signal transducer and activator of transcription 3 (Homo sapiens) (P40763 whole entry, looked up): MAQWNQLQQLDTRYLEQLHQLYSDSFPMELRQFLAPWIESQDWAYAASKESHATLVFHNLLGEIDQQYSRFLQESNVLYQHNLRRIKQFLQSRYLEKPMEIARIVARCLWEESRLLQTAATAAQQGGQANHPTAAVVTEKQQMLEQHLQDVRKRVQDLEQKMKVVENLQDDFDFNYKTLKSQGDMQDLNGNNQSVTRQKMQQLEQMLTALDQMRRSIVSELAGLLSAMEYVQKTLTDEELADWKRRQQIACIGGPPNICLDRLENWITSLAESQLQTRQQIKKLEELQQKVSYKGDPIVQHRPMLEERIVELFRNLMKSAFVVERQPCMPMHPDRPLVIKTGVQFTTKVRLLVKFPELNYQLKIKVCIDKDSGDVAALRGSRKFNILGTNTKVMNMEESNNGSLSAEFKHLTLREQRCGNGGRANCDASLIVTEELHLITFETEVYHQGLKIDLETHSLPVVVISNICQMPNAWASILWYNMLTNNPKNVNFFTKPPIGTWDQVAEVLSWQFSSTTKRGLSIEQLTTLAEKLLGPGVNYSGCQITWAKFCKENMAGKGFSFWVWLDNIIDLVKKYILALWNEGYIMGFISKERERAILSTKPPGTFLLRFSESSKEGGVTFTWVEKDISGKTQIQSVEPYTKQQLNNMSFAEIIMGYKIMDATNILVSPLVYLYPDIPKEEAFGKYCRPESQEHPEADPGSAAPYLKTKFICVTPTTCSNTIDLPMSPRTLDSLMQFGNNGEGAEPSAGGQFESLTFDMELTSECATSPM
Chain of X-box-binding protein 1 (Homo sapiens) (P17861 whole entry, looked up): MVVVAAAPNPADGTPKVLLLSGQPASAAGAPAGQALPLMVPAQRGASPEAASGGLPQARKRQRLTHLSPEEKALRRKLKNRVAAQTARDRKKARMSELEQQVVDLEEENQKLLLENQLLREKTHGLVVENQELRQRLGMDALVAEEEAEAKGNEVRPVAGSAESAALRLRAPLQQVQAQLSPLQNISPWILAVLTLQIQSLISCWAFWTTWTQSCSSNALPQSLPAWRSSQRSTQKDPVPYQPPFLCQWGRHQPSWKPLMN
Chain of Estrogen receptor (Homo sapiens) (P03372 whole entry, looked up, the tested form may be a part): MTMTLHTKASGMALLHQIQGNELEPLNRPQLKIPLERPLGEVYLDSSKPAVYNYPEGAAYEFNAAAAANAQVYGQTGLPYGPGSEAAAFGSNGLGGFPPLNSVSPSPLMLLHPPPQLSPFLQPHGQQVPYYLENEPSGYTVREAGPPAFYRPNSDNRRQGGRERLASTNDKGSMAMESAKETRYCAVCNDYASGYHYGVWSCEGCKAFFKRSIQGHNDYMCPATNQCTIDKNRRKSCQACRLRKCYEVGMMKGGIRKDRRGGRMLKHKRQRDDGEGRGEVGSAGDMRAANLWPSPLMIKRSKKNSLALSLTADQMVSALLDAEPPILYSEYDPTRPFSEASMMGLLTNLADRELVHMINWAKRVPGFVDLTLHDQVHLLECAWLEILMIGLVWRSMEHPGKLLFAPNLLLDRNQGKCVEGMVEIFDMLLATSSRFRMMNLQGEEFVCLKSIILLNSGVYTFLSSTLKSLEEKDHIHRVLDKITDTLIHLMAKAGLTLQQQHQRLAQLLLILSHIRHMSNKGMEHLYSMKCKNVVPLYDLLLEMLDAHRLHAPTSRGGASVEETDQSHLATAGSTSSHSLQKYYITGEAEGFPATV
Chain of Transcription factor Sp1 (Homo sapiens) (P08047 whole entry, looked up): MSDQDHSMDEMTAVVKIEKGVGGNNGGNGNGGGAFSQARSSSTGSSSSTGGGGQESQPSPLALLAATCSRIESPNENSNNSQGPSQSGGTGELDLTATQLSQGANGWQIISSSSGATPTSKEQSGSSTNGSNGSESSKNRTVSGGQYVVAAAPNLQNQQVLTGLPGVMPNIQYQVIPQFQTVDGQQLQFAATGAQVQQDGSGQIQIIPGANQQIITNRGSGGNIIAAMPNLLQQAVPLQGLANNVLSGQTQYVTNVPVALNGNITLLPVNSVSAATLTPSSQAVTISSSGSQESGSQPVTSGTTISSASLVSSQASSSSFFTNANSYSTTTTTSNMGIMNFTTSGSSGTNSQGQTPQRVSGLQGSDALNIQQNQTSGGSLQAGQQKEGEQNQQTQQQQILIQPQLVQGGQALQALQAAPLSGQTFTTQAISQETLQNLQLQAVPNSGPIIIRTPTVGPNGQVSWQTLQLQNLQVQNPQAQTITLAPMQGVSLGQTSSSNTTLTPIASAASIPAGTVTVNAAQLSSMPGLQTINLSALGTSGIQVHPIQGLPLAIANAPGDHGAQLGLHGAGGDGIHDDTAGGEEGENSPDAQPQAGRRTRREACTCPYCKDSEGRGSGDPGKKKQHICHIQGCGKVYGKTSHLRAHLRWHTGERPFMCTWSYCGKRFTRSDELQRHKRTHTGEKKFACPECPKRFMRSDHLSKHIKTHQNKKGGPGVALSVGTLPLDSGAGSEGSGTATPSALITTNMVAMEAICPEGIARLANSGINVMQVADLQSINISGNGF
Chain of Paired box protein Pax-6 (Homo sapiens) (P26367 whole entry, looked up): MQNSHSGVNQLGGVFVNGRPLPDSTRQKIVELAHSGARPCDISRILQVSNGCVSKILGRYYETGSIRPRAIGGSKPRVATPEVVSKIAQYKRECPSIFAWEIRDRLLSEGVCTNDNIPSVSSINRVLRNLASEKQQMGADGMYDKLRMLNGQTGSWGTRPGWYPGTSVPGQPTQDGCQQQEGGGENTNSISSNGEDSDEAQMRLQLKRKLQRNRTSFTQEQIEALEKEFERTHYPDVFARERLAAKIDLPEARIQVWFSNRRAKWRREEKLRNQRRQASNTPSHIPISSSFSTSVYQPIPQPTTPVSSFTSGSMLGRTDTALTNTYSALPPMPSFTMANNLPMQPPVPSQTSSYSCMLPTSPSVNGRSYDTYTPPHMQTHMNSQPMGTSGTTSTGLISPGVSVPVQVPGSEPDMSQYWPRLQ
Chain of Steroid hormone receptor ERR1 (Homo sapiens) (P11474 whole entry, looked up, the tested form may be a part): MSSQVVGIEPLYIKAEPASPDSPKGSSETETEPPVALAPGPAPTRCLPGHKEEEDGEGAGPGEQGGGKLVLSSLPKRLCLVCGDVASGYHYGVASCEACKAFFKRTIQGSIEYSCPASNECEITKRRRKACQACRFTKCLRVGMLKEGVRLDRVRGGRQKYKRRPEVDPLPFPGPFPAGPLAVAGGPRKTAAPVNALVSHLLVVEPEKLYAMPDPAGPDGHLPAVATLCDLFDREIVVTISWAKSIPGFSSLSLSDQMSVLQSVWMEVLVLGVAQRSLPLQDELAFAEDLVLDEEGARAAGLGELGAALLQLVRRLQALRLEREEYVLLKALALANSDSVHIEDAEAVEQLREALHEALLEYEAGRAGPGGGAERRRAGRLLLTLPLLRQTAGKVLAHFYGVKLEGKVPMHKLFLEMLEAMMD
Chain of Nuclear receptor subfamily 1 group I member 3 (Homo sapiens) (Q14994 whole entry, looked up, the tested form may be a part): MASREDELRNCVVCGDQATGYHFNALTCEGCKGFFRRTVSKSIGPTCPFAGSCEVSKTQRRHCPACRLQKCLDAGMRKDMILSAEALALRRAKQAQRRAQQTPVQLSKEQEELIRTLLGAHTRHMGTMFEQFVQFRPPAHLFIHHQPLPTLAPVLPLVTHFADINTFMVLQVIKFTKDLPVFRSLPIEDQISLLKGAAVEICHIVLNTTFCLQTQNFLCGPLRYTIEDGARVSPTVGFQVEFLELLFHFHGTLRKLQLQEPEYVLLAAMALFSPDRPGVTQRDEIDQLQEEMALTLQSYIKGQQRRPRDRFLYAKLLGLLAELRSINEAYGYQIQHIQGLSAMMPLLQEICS
Chain of Estrogen-related receptor gamma (Homo sapiens) (P62508 whole entry, looked up, the tested form may be a part): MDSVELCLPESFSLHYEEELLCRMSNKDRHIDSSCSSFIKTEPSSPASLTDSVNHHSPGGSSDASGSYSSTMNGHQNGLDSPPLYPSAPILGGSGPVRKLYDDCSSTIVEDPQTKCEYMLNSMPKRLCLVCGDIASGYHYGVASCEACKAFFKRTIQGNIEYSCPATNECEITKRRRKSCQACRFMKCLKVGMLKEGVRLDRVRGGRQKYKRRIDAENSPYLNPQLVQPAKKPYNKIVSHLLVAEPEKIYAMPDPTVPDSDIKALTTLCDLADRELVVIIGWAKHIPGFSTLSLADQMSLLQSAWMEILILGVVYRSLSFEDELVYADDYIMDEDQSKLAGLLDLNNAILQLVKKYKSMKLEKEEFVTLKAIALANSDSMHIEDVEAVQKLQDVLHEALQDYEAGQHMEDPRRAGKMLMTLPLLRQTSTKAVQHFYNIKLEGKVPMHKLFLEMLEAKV

CCCCCC(C)O (stereo unspecified)
not listed: [17] | [18] | [19] | [20]
inactive: all other assays above

Cn1c([N+](=O)[O-])cnc1COC(N)=O
not listed: [14] | [16] | [20]
inactive: all other assays above

CCCCOCCOC(=O)COc1nc(Cl)c(Cl)cc1Cl
not listed: [16] | [17] | [19] | [20]
inactive: all other assays above

Cc1cccc(OCCOc2cccc(C)c2)c1
not listed: [13] | [16] | [19]
inactive: all other assays above
